This is a sample that favours compounds with a hit; in the whole collection about 1.4% have one here.
PTAP TSG101 blk: blocks PTAP/TSG101 interaction to inhibit HIV-1 budding. Fluorescence polarization, FITC-PTAP peptide / Tsg101 binding. Potency, µM (doses to about 115 µM), for the others: top-dose activity change, negative = inhibition, actives largely listed as inhibitors. 340,000 tested, under 10 active. AID 493005; active = well fitted inhibition curve with a large enough effect in the main read-out, with a control signal flat, not every such curve was filed as active; inconclusive = small, poorly fitted or top-dose-only effect, or effect the other way, or a change in a side signal; inactive = no such curve, though single readings can be large or run the other way; note: potency is the fitted concentration of half-maximal effect; % of control where 0% means no effect
Target sequence (Q99816 whole entry, looked up): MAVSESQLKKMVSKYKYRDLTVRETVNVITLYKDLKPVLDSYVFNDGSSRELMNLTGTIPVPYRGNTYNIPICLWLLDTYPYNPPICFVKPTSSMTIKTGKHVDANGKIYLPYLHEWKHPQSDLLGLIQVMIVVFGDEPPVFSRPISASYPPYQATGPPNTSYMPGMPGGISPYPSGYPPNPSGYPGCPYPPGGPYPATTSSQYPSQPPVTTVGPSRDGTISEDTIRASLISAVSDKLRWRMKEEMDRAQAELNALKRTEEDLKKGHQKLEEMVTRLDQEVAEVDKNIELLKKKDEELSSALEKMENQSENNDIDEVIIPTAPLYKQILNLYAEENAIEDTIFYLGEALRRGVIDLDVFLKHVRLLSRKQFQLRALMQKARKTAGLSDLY
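Compounds were pin-transferred onto Tsg101 binding domain (10 uM final) in HEPES pH 7.5 buffer, then FITC-PTAP peptide was added at 50 nM final. After 20 min at RT, polarization reported peptide displacement across a qHTS concentration series.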
Vif-A3F inh: blocks the Vif interaction with APOBEC3F; Potency, µM (highest dose often 46.1 µM), for inactives: at the highest dose activity, negative = active; HeLa A3F-eYFP + Vif (tagged APOBEC3F with the HIV-1 protein that degrades it), YFP fluorescence increase; actives 0.2% (n = 390,000); AID 602313; note: potency is the fitted concentration of half-maximal effect; % of control where 0% means no effect; nearly all actives have a fitted effect of over 65% in size
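HeLa cells stably expressing Vif plus C-terminally eYFP-tagged A3F were seeded, incubated overnight at 37 deg C, dosed with compound, incubated overnight again at 37 deg C. Yellow fluorescence (Ex 488/Em 500-530) reported blocked Vif-mediated A3F-eYFP degradation.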
Akt phos inh: inhibitors of Akt phosphorylation | actives 0.32% (n = 360,000) | activity change, % for hits at 50 µM | Neuro2A IGF-stimulated pAkt S473 HTRF, 20 min; active compounds read low; in the data active = activity change below about -80%; inconclusive = mostly about -51% to -80%; note: % is set by controls: 0 for no effect and ±100 for the full control effect
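Neuro2A cells (4,500/well, DMEM with 0.5% FBS) were treated with compound at a single 50 µM final concentration, stimulated with 6 nM IGF for 20 min at 37 °C, and lysed. Phospho-Akt Ser473 was read by HTRF as 665/615 ratio ×10^4.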
12-LOX inh: inhibitors of human 12S-lipoxygenase ALOX12; purified 12hLO, xylenol orange hydroperoxide absorbance; Potency, µM (highest dose often 108 µM), without a hit: top-dose activity change, negative = inhibition, hits mostly inhibitors; actives 1.1% (n = 580,000); P18054; note: potency is the fitted concentration of half-maximal effect; % is set by controls: 0 for no effect and ±100 for the full control effect
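Purified human 12hLO (150 nM final) in 25 mM Hepes, 0.01% Triton X-100, pH 7.0 was preincubated 15 min at room temperature with compound. Then 40 uM arachidonic acid was added, 30 min. Hydroperoxide was read by Fe-XO absorbance ratio 573/405 nm.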
Vif-A3G inh: inhibitors of Vif-APOBEC3G interaction. HeLa A3G-eYFP + Vif (tagged APOBEC3G with the HIV-1 protein that degrades it), YFP fluorescence, overnight. Potency, µM (series often up to 46.1 µM), for the others: top-dose activity, negative = active, actives largely listed as inhibitors. actives 0.076% (n = 410,000). AID 602310; note: potency is the fitted concentration of half-maximal effect; % is set by controls: 0 for no effect and ±100 for the full control effect; nearly all actives have a fitted effect of over 60% in size
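Read-out is eYFP fluorescence (Ex 488/Em 500-530) from Vif-expressing HeLa A3G-eYFP cells; more signal means A3G escaped Vif-mediated degradation. Cells plated overnight, compound pinned in, incubated overnight at 37 deg C.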
S-ASM inh: blocks human secretory acid sphingomyelinase | actives 0.006% (n = 340,000) | Potency, µM (top dose mostly 57.5 µM), without a hit: top-dose activity change, negative = inhibition, actives largely listed as inhibitors | placental ASM, HMU-PC fluorogenic substrate, 60 min; note: potency is the fitted concentration of half-maximal effect
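Fluorogenic HMU-PC substrate (9 uM final) is turned over by placental ASM in 60 min at 37 C after a 10 min compound preincubation. Reaction ended by alkaline stop (pH 10), with fluorescence read at 386/447 nm.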
The depositor's hits bear a star; i = inactive; u = inconclusive; x = no result shown; ! = not confirmed by another sample. Unless noted, calls come from the whole dose curve; as a rule, active = well fitted curve in the direction sought with a large enough effect; inconclusive = small, poorly fitted or top-dose-only effect, or another doubt; inactive = no such curve, though single readings can be large; an effect the other way counts as inactive or inconclusive.

SMILES	PTAP TSG101 blk	Vif-A3F inh	Akt phos inh	12-LOX inh	Vif-A3G inh	S-ASM inh
CC(NC(=O)/C(C#N)=C/c1ccc([N+](=O)[O-])o1)c1ccccc1 (stereo unspecified)	-1%	11µM*	i	u	22µM*	142%
CCN1CCN(c2ccc(S(=O)(=O)N3CCCCC3)cc2NC(=O)Cc2ccccc2)CC1	1%	1%	i	16µM*!	0%	6%
C=CCc1ccccc1OCC(O)CN1CCOCC1 (stereo unspecified)	1%	-23%	i	40µM*	0%	-3%
COc1ccc2[nH]c(C(=O)O)c(NS(=O)(=O)c3ccc(Cl)s3)c2c1	-2%	-3%	-88%*	-23%	-4%	10%
CC(=O)NC(CC(=O)N(CC(F)(F)F)C1CC1)c1cccs1 (stereo unspecified)	x	x	x	0%	x	x
COc1cc(/C=C2\CCC/C(=C\c3ccc(O)c(OC)c3)C2=O)ccc1O	-6%	u	i	u	u	-27%
COc1cccc(SCC(=O)c2ccc3c(c2)CCC(=O)N3)c1	x	x	x	35µM*	x	x
COc1ccccc1N1CCN(c2nc(C)c3c(n2)CC(C)(C)CC3=O)CC1	x	x	x	2%	x	x
O=C(C1CC1)N1CCc2cc(Br)cc(S(=O)(=O)N3CCCCCC3)c21	-4%	4%	i	0%	-9%	-8%
Cn1c(O)c(N=Nc2ccc(F)cc2)c2ccccc21	u	u	i	18µM*	0%	-21%
COc1ccc(S(=O)(=O)N(CCc2ccccc2)CC(=O)NC(C)C)cc1	-4%	-17%	i	32µM*	2%	1%
COC(=O)C1=C(C)N(Cc2ccccc2)C(=S)NC1c1cccc(Br)c1 (stereo unspecified)	x	x	x	40µM*	x	x
Cc1[nH]c(C)c(C=O)c1C=O	x	x	x	1%	x	x
O=C(Cn1c(NCc2ccccc2)nc2ccccc21)Nc1ccc2c(c1)OCCO2	x	x	x	-19%	x	x
CCCSc1nnc(NC(=O)CSc2sc3c(O)cc(=O)[nH]c3c2C#N)s1	-1%	-7%	i	50µM*	0%	-18%
CCc1nnc(NS(=O)(=O)c2ccc(NC(=S)NC(=O)c3ccc(OC)cc3)cc2)s1	-2%	-19%	i	8.9µM*	-1%	-5%
N/C(=N\O)c1cn(Cc2ccccc2Cl)c2ccccc12	-3%	-13%	i	1%	1%	-5%
CCCCNC1c2ccccc2C(=O)N1Cc1ccccc1 (stereo unspecified)	0%	-21%	i	40µM*	1%	-9%
COCCn1c(=O)n([C@H]2CCCN(S(=O)(=O)c3cccc(OC)c3)C2)c2ncccc21	x	x	x	18%	x	x
CN(C)c1ccc(/C=C2\SC(N3CCCCC3)=NC2=O)cc1	u	22µM*	i	u	u	-2%
Cc1nnc(N/N=C/c2cccc(OCc3ccc(Cl)c(Cl)c3)c2)n1N	-1%	4%	i	18µM*	-6%	u
Cc1noc(C)c1CNCC1(COc2cccnc2)C[C@@H](O)[C@@H](O)C1 (stereo partly specified)	x	x	x	13µM*	x	x
CCOc1ccc2[nH]c(C)c(CN3CCN(CC)CC3)c(=O)c2c1	-6%	-5%	-122%*	-8%	0%	1%
CCCC(=O)NNc1cc(=O)c2c(=O)n(C)c(=O)n(C)c2[nH]1	-6%	-5%	i	16µM*	0%	4%
COc1ccc2nc(SCc3nc(N)nc(Nc4ccccc4)n3)[nH]c2c1	0%	7%	-102%*	13%	-6%	-8%
CCCC(NC(=O)Cc1n[nH]c(=O)c2ccccc12)c1ccccc1 (stereo unspecified)	x	x	x	-5%	x	x
C=C(/C=C/c1ccc(N(C)C)cc1)c1nc2ccccc2s1	x	x	x	x	11µM*	x
COc1ccc(S(=O)(=O)Nc2cc(SCC(=O)O)c(O)c3ccccc23)cc1	-7%	-16%	i	u	-21%	-29%
O=C(COCC(=O)N1CCN(c2ccccc2)CC1)NCc1ccc2c(c1)OCO2	x	x	x	-3%	x	x

Assay outcomes as filed in PubChem.
